Assay results: PubChem BioAssay (Tox21)
Records with an inconclusive call do not appear. Active and inactive are the calls of the source. The call rests on the fitted dose curve; in most records, active means well fitted curve in the direction sought with a large enough effect in the repeat runs; inconclusive means weak or mixed curves; inactive means no such curve, though single readings can be large; an effect the other way counts as inactive or inconclusive. Non-standard residues stand in square brackets, D forms with d. Residues, ends and D or L forms follow the SMILES beside them. pGlu = O=C1CC[C@@H](C(=O)O)N1

test system: not listed separately; assay: qHTS assay to identify small molecule antagonists of the estrogen receptor alpha (ER-alpha) signaling pathway using the BG1 cell line - cell viability counter screen (AID 743081); conditions: BG1Luc4E2 viability, CellTiter-Fluor, 22 h; series mostly up to 70.3 µM; activity change, negative = cytotoxicity: at the top concentration;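 further: compound given together with 17beta-estradiol as the ER stimulus; nearly all actives have a fitted effect of over 45% in size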
On the % scale 0 is the no-effect control and ±100 the full control effect; potency means the concentration at half of the fitted maximal effect.

SMILES	activity change, negative = cytotoxicity	Potency
C/C=C(/CC[C@@H](C)[C@H]1CC[C@H]2C3=CC[C@H]4[C@H](C)[C@@H](O)CC[C@]4(C)[C@H]3CC[C@]12C)C(C)C	6.29% (inactive)	–
O=C(Nc1ccc(Br)cc1)c1cc(Br)c(Br)s1	-4.12% (inactive)	–
C[C@H](N)C(=O)N[C@@H](C)P(=O)(O)O	-3.56% (inactive)	–
NC[C@@H]1O[C@H](O[C@H]2[C@@H](O)[C@H](O[C@@H]3[C@@H](O)[C@H](N)C[C@H](N)[C@H]3O[C@H]3O[C@H](CO)[C@@H](O)[C@H](O)[C@H]3N)O[C@@H]2CO)[C@H](N)[C@@H](O)[C@@H]1O	-1.44% (inactive)	–
CC[C@H](C)[C@H](NC(=O)[C@H](Cc1ccccc1)NC(=O)[C@H](C)NC(=O)[C@H](CC(=O)O)NC(=O)[C@H](CCCCN)NC(=O)[C@H](CO)NC(=O)[C@@H]1CCCN1C(=O)[C@@H]1CCC(=O)N1)C(=O)NCC(=O)N[C@@H](CC(C)C)C(=O)N[C@@H](CCSC)C(N)=O ([pGlu]PSKDAFIGLM-NH2)	5.74% (inactive)	–
Cc1cccc(Nc2ncccc2C(=O)O)c1C	-0.922% (inactive)	–
CCCCCC(O)/C=C/C=O (stereo not drawn)	-4.34% (inactive)	–
OCCO[C@@H]1[C@@H](O)[C@H](O)[C@@H](CO)O[C@@H]1O	13.1% (inactive)	–
N[C@H](CCC(=O)O)C(=O)O	-24.9% (inactive)	–
CC(O)CN(C)C (stereo not drawn)	0.145% (inactive)	–
Cc1ccc(C2(O)CCN(CCCC(=O)c3ccc(F)cc3)CC2)cc1	-8.28% (inactive)	–
CO[C@H]1O[C@@H]2O[C@@]3(C)CC[C@H]4[C@H](C)CC[C@@H]([C@H]1C)[C@@]24OO3	28.9% (inactive)	–
CC1=C(/C=C/C(C)=C/C=C/C(C)=C/C(=O)Oc2c(C)c(C)c3c(c2C)CC[C@@](C)(CCC[C@H](C)CCC[C@H](C)CCCC(C)C)O3)C(C)(C)CCC1	0.225% (inactive)	–
O=C(Cn1c(=O)sc2ccc(Cl)cc21)N1CCN(CCO)CC1	21.1% (inactive)	–
NS(=O)(=O)c1cc2c(cc1Cl)NC(Cc1ccccc1)NS2(=O)=O (stereo not drawn)	0.322% (inactive)	–
c1cnc2cc3c(cc2n1)[C@@H]1CNC[C@H]3C1	11.2% (inactive)	–
O=C(O)C1CCCN1 (stereo not drawn)	3.53% (inactive)	–
CCCCC(=O)OCC(=O)[C@]1(O)Cc2c(O)c3c(c(O)c2[C@@H](O[C@H]2C[C@H](NC(=O)C(F)(F)F)[C@H](O)[C@H](C)O2)C1)C(=O)c1c(OC)cccc1C3=O	–	23.7 µM (active)

target: Aromatase (Homo sapiens) (UniProt P11511); assay: qHTS assay to identify aromatase inhibitors (AID 743083); conditions: MCF-7 aro ERE, testosterone-driven ERE luciferase, 24 h; series mostly up to 70.3 µM; activity, negative = inhibition: at the top concentration; further: nearly all actives have a fitted effect of over 55% in size
Sequence (P11511 whole entry, looked up): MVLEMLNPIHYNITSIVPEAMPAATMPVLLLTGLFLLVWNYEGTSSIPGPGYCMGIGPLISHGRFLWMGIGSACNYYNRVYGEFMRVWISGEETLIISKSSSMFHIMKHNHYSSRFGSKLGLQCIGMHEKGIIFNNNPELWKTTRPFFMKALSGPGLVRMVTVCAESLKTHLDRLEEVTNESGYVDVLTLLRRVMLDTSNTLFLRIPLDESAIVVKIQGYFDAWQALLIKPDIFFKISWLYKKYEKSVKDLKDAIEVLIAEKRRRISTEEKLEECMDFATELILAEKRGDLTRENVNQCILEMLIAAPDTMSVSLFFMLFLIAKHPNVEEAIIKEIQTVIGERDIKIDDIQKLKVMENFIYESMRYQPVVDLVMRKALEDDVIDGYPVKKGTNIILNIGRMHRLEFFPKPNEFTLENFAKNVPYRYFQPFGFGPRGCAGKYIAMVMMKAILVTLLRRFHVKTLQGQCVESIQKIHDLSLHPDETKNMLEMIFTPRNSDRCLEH

SMILES	activity, negative = inhibition	Potency
CN[C@@H]1CCc2[nH]c3ccc(C(N)=O)cc3c2C1	-7.61% (inactive)	–
FC(F)(F)C(F)(F)C(F)(F)C(F)(F)C(F)(F)C(F)(F)F	6.02% (inactive)	–
CCCCCCCCCCCCCCCC(=O)OC[C@@H](NC(=O)C(Cl)Cl)[C@H](O)c1ccc([N+](=O)[O-])cc1	15.4% (inactive)	–
C/C(=C(\CCOC(=O)c1ccccc1)SS/C(CCOC(=O)c1ccccc1)=C(/C)N(C=O)Cc1cnc(C)nc1N)N(C=O)Cc1cnc(C)nc1N	-17.3% (inactive)	–
CCOC(=O)[C@H](CCc1ccccc1)N[C@@H](C)C(=O)N1CC2(C[C@H]1C(=O)O)SCCS2	-9.42% (inactive)	–
CC(=O)N=c1sc(S(N)(=O)=O)nn1C	0.0074% [at 32.5 µM] (inactive)	–
CN1[C@@H]2CCC[C@H]1CC(NC(=O)c1nn(C)c3ccccc13)C2 (stereo partly drawn)	-1.72% (inactive)	–
O=C(O[C@H]1CN2CCC1CC2)N1CCc2ccccc2[C@@H]1c1ccccc1	26.1% (inactive)	–
CCC[C@@]1(CCc2ccccc2)CC(O)=C([C@H](CC)c2cccc(NS(=O)(=O)c3ccc(C(F)(F)F)cn3)c2)C(=O)O1	-15.1% (inactive)	–
COC1=C(C(=O)O)N2C(=O)[C@@H](NC(=O)[C@H](N)C3=CCC=CC3)[C@H]2SC1	7.4% (inactive)	–
CCCCc1cc2c(=O)c(C(=O)OC)c[nH]c2cc1OCc1ccccc1	0.433% (inactive)	–
CCCCCCCCCCCCCCCCCC(=O)[O][Al]	27.5% (inactive)	–
CCNC(=O)[C@@H]1CCCN1C(=O)[C@H](CCCN=C(N)N)NC(=O)[C@H](CC(C)C)NC(=O)[C@@H](Cc1c[nH]c2ccccc12)NC(=O)[C@H](Cc1ccc(O)cc1)NC(=O)[C@H](CO)NC(=O)[C@H](Cc1c[nH]c2ccccc12)NC(=O)[C@H](Cc1cnc[nH]1)NC(=O)[C@@H]1CCC(=O)N1	–	13.3 µM (active)
C/C=C(/CC[C@@H](C)[C@H]1CC[C@H]2C3=CC[C@H]4[C@H](C)[C@@H](O)CC[C@]4(C)[C@H]3CC[C@]12C)C(C)C	-7.37% (inactive)	–
O=C(Nc1ccc(Br)cc1)c1cc(Br)c(Br)s1	-29.3% (inactive)	–
COc1ccccc1N1CCN(CCCC(=O)c2ccc(F)cc2)CC1	-2.06% (inactive)	–
C[C@H](N)C(=O)N[C@@H](C)P(=O)(O)O	6.77% (inactive)	–
NC[C@@H]1O[C@H](O[C@H]2[C@@H](O)[C@H](O[C@@H]3[C@@H](O)[C@H](N)C[C@H](N)[C@H]3O[C@H]3O[C@H](CO)[C@@H](O)[C@H](O)[C@H]3N)O[C@@H]2CO)[C@H](N)[C@@H](O)[C@@H]1O	2.42% (inactive)	–

SMILES	activity, negative = inhibition	Potency
O=P(O)(O)C(Sc1ccc(Cl)cc1)P(=O)(O)O	-4.16% (inactive)	–
CC[C@H](C)[C@H](NC(=O)[C@H](Cc1ccccc1)NC(=O)[C@H](C)NC(=O)[C@H](CC(=O)O)NC(=O)[C@H](CCCCN)NC(=O)[C@H](CO)NC(=O)[C@@H]1CCCN1C(=O)[C@@H]1CCC(=O)N1)C(=O)NCC(=O)N[C@@H](CC(C)C)C(=O)N[C@@H](CCSC)C(N)=O ([pGlu]PSKDAFIGLM-NH2)	11.8% (inactive)	–
Cc1cccc(Nc2ncccc2C(=O)O)c1C	46% (inactive)	–
CCCCCC(O)/C=C/C=O (stereo not drawn)	13.8% (inactive)	–
OCCO[C@@H]1[C@@H](O)[C@H](O)[C@@H](CO)O[C@@H]1O	100% (inactive)	–
N[C@H](CCC(=O)O)C(=O)O	-1.62% (inactive)	–
CC(O)CN(C)C (stereo not drawn)	-11.1% (inactive)	–
Cc1ccc(C2(O)CCN(CCCC(=O)c3ccc(F)cc3)CC2)cc1	0.39% (inactive)	–
CO[C@H]1O[C@@H]2O[C@@]3(C)CC[C@H]4[C@H](C)CC[C@@H]([C@H]1C)[C@@]24OO3	-8.67% (inactive)	–
O=C(O)[C@@H](O)[C@H](O)[C@H](O)[C@@H](O)C(=O)O (tested in a mixture with another compound)	0.739% (inactive)	–
O=C(Cn1c(=O)sc2ccc(Cl)cc21)N1CCN(CCO)CC1	-7.14% (inactive)	–
NS(=O)(=O)c1cc2c(cc1Cl)NC(Cc1ccccc1)NS2(=O)=O (stereo not drawn)	-6.71% (inactive)	–
c1cnc2cc3c(cc2n1)[C@@H]1CNC[C@H]3C1	3.87% (inactive)	–
NCCCC[C@H](NC(=O)[C@@H]1CCCN1C(=O)[C@@H]1CSSC[C@H](N)C(=O)N[C@@H](Cc2ccccc2)C(=O)N[C@@H](Cc2ccccc2)C(=O)N[C@@H](CCC(N)=O)C(=O)N[C@@H](CC(N)=O)C(=O)N1)C(=O)NCC(N)=O	-1.19% (inactive)	–
c1ccc2c(c1)Sc1ccccc1N2CCN1CCCC1	-10.2% (inactive)	–
O=C(O)C1CCCN1 (stereo not drawn)	1.76% (inactive)	–
CCCCC(=O)OCC(=O)[C@]1(O)Cc2c(O)c3c(c(O)c2[C@@H](O[C@H]2C[C@H](NC(=O)C(F)(F)F)[C@H](O)[C@H](C)O2)C1)C(=O)c1c(OC)cccc1C3=O	42.3% (inactive)	–
